Consider 39 sequences from paper PMC4081100, “A DNA-binding-site landscape and regulatory network analysis for NAC transcription factors in Arabidopsis thaliana”.

For this assay, the target named is GST-WRKY1(266-371) (Arabidopsis thaliana, UniProt Q9SI37 266-371). Briefly: universal protein binding microarray (PBM); transcription factors of Arabidopsis thaliana; high values mean tight binding. The settings on record: protein: recombinant; tags: GST; dsDNA, one strand shown. Summed up: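 Protein amounts were determined by A280 or anti-GST western blot after glutathione–Sepharose 4B purification of GST-tagged proteins induced in cells, with zinc acetate included for zinc-finger proteins. Duplicate runs at 200 to 500 nM final were done on custom all-10-mer Agilent 4 × 180K arrays made double-stranded by primer extension. The normalised enrichment score (E-score) over gapped and ungapped 8-mers is the measure of binding.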
GST-WRKY1(266-371), sequence (Q9SI37 266-371): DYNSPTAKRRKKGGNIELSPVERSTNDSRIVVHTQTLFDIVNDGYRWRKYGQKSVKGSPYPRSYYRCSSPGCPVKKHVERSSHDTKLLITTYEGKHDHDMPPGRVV
As to ACTCTGAC, the binding signal amounted to 0.437 E-score.

In the case of CTGACCGA, the binding signal stood at 0.439 E-score.

On to ATCGGTCA, for which the binding signal turned out to be 0.451 E-score.

Take TGACCCAA: the binding signal was 0.419 E-score.

As to CGTCTGAC, the binding signal is 0.418 E-score.

As for GACGACCA, the binding signal was found to be 0.43 E-score.

Take TCTGACCA: the binding signal was determined as 0.456 E-score.

Consider CCCGGTCA, for which the binding signal turned out to be 0.445 E-score.

In the case of GAGTCAGC, the binding signal was determined as 0.418 E-score.

CAAGGTCA: the binding signal stood at 0.425 E-score.

As to GGTCGTCA, the binding signal was found to be 0.41 E-score.

On to ATGGTCAG, for which the binding signal amounted to 0.421 E-score.

AGAGGTCA: the binding signal came out at 0.425 E-score.

Consider AGTGGTCA, for which the binding signal is 0.436 E-score.

On to CGGGTCAG, for which the binding signal amounted to 0.408 E-score.

As for ACGACCAG, the binding signal worked out at 0.403 E-score.

For the sequence CGGAGTCA, the binding signal came to 0.405 E-score.

Take AGGGGTCA: the binding signal stood at 0.415 E-score.

Take GCCTTGAC: the binding signal was 0.457 E-score.

In the case of TCGAGTCA, the binding signal amounted to 0.417 E-score.

Turning to GTGGACCA, the binding signal came out at 0.418 E-score.

Turning to CTATGACC, the binding signal was determined as 0.412 E-score.

CTCTGACC: the binding signal was found to be 0.458 E-score.

With GTCAAGGA, the binding signal is 0.455 E-score.

On to CGACGACC, for which the binding signal is 0.439 E-score.

Consider CAGGGTCA, for which the binding signal was 0.403 E-score.

For the sequence CGGTCCAC, the binding signal amounted to 0.434 E-score.

Regarding AAGACCAG, the binding signal worked out at 0.427 E-score.

Turning to GCGAGTCA, the binding signal came out at 0.414 E-score.

For AGTCAGCA, the binding signal is 0.432 E-score.

Take CGTGGACC: the binding signal came to 0.444 E-score.

Regarding GTCAGCGA, the binding signal turned out to be 0.43 E-score.

CAGGTCAG: the binding signal was found to be 0.418 E-score.

With ACCGGTCA, the binding signal was found to be 0.463 E-score.

With ACAGGTCA, the binding signal came to 0.443 E-score.

As to ATAGGTCA, the binding signal amounted to 0.409 E-score.

As for CTAGGTCA, the binding signal came out at 0.428 E-score.

For the sequence AGTCAACC, the binding signal was determined as 0.486 E-score.

Take TCGGGTCA: the binding signal was found to be 0.434 E-score.
